PI4K2A block: inhibitors of human PI4K2A; purified PI4K2A, ADP-Glo luminescence, 1 h; stronger effect = lower value; activity change, negative = inhibition, % at 76.9 µM; actives 0.13% (n = 420,000); AID 1346378; in the data active = activity change below about -50%; inconclusive = mostly about -30% to -49%;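 note: -100% = wells without enzyme as full effect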
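PI4K2A activity was measured by ADP-Glo luminescence: enzyme (4 ug/mL stock) and phosphatidylinositol (1.2 mM stock) in Tris pH 7.5/MgCl2/EGTA/Triton X-100 buffer were reacted with ATP (300 microM stock) for one hour at ambient temperature.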
LDHA inh: inhibitors of human lactate dehydrogenase A. P00338. purified LDHA, NADH/diaphorase-resazurin fluorescence; stronger effect = lower value. activity change, % (values are at about 110 or 230 µM). actives 0.15% (n = 480,000). AID 1347041; in the data active = activity change below about -30%; inconclusive = mostly about -25% to -30%;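 note: plate controls were DMSO wells for no effect and wells without enzyme for full effect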
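Remaining NADH was detected by diaphorase (0.133 mg/mL) converting 37 µM resazurin to fluorescent resorufin, read at 0 and 20 minutes. The preceding 5-minute room-temperature reaction used 2 nM LDHA, 0.2 mM sodium pyruvate and 0.06 mM NADH at pH 7.4.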
RGS4 inhibitor: human RGS4 inhibition. P49798. Transcreener GDP fluorescence polarization, RGS4-accelerated GTP hydrolysis. Potency, µM (highest dose often 114 µM), without a hit: at the top dose activity change, negative = inhibition, hits mostly inhibitors. actives 0.039% (n = 390,000). AID 504845; active = well fitted inhibition curve with a large enough effect; inconclusive = small, poorly fitted or top-dose-only effect; inactive = no such curve, though single readings can be large or run the other way; note: potency is the fitted concentration of half-maximal effect; % is set by controls: 0 for no effect and ±100 for the full control effect; nearly all actives have a fitted effect of over 75% in size
Target sequence (P49798 whole entry, looked up): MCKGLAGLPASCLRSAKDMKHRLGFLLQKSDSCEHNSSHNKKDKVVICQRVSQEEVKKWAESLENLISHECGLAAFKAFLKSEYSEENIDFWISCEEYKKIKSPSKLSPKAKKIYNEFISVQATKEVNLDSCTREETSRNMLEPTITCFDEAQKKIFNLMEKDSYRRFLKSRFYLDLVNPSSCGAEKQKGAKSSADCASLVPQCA
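MLSMR compounds (23 nl, pin-transferred) preincubated 10 min at room temperature with a 500nM (2x) first reagent, then RGS4 at 900nM (2x) plus Transcreener GDP mix added; fluorescence polarization (620/688 nm) read before and after 90 min at 30 °C.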
D3 antag: blocks the human D3 dopamine receptor; AID 652054; P35462; D3R cells, DiscoveRx beta-arrestin luminescence, antagonist mode; stronger effect = lower value; max response, negative = inhibition, %; actives 2.5% (n = 360,000); in the data active = max response below about -50%; inconclusive = no clear call, values can overlap the other calls; note: % is set by controls: 0 for no effect and ±100 for the full control effect
Target sequence (P35462 whole entry, looked up): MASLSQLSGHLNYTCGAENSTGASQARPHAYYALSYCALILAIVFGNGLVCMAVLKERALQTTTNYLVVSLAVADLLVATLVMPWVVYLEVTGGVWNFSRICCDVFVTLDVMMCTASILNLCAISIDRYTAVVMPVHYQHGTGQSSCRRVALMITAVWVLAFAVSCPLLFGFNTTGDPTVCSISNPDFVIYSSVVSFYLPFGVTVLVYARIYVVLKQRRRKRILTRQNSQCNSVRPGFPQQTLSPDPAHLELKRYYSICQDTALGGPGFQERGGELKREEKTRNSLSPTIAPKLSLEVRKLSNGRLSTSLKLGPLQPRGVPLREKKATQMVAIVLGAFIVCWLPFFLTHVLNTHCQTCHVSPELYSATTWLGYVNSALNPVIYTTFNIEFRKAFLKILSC
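Cells expressing the human receptor were seeded at 1500 cells/well, incubated overnight at 37 degrees C in 5% CO2, then exposed to library compounds with dopamine controls for 90 minutes at 37 degrees C before luminescent detection.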
Akt phos inh: Akt phosphorylation inhibition; Neuro2A IGF-stimulated pAkt S473 HTRF, 20 min; stronger effect = lower value; activity change, % for hits at 50 µM; actives 0.32% (n = 360,000); AID 651550; in the data active = activity change below about -80%; inconclusive = mostly about -51% to -80%; note: % is set by controls: 0 for no effect and ±100 for the full control effect
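Neuro2A cells (4,500/well, DMEM with 0.5% FBS) were treated with compound at a single 50 µM final concentration, stimulated with 6 nM IGF for 20 min at 37 °C, and lysed. Phospho-Akt Ser473 was read by HTRF as 665/615 ratio ×10^4.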
D3 ag: agonists of human D3 dopamine receptor. P35462. D3R DiscoveRx beta-arrestin cells, luminescence, 90 min. max activation, %. actives 0.58% (n = 410,000). AID 652048; in the data active = max activation above about 30%; note: 0% is about no effect
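Agonist mode: compounds and dopamine controls were applied to plated cells for 90 min at 37 degrees C after an overnight attachment at 1500 cells/well. Luminescent read-out followed 30 - 60 minutes at room temperature with DiscoveRx detection reagent.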
Active calls of the source: *; i = inactive; ? = inconclusive; nt = not tested or not shown; ! = not confirmed by another sample; [ ] = remark or other dose. Only some compounds are listed: those with a hit (about 2.8% of all), similar ones and a draw of the others.

SMILES	PI4K2A block	LDHA inh	RGS4 inhibitor	D3 antag	Akt phos inh	D3 ag
NC(=O)c1ncn([C@@H]2O[C@H](CNCc3ccc(-c4cc(C(F)(F)F)ccc4Cl)o3)[C@@H](O)[C@H]2O)n1	-2	-10	5%	-52*	i	-70
Cc1cccc(N2C(N)=C(C#N)C3(C(=O)N(Cc4ccccc4F)c4ccccc43)C3=C2COC3=O)c1 (centres undefined)	nt	10	nt	nt	nt	nt
CCOC(=O)C1CCCN(C(=O)/C=C/c2ccccc2[N+](=O)[O-])C1 (centres undefined)	0	-4	-3%	-8	i	-2
Cc1cc(C(=O)N2CCN(S(C)(=O)=O)CC2)sc1-c1ccccc1	2	2	5%	-10	-82%*	-5
COc1ccc(C(CC(=O)O)NC(=O)c2ccccc2)cc1OC (centres undefined)	4	-3	-22%	-60*	i	-12
Cc1[nH]c2ccccc2c1C(C(=O)O)N1CCN(c2cc(C)c3ccccc3n2)CC1 (centres undefined)	nt	-2	nt	nt	nt	nt
CC1=NN(c2ccccc2)C(=O)/C1=C/c1ccc(Cl)cc1	?	2	?	11	i	1
CCn1c(SCC(=O)O)nc2ccccc21	2	-5	-9%	3	i	3
CCOC(=O)COc1ccc2c(=O)c(Oc3ccc(Br)cc3)c(C)oc2c1	nt	-3	nt	nt	nt	nt
O=C(CCCN1CCOC(c2ccccc2)C1)c1ccc(F)cc1 (centres undefined)	3	-5	14%	-86*	i	-26
Cc1cccc(N2CCN(CCNC(=O)c3cc4c(s3)CS(=O)(=O)C4)CC2)c1C	0	0	3%	6	i	86*
COc1cccc(/C=N/Nc2ncnc3scc(-c4ccccc4)c23)c1O	-2	-2	-16%	46	i	38*
NC(=O)CC(NC(=O)Cc1cccc2ccccc12)c1ccc(NC2CCCC2)c([N+](=O)[O-])c1 (centres undefined)	0	-6	-24%	-18	i	-6
CC1CC1C(=O)NCCC12CC3CC(CC(C3)C1)C2 (centres undefined)	nt	7	nt	nt	nt	nt
CCOC(=O)[C@H](CCc1ccccc1)N[C@@H](C)C(=O)N1CCC[C@@H]1C(=O)O	6	-1	10%	18	i	74*
O=C(Cn1nc2ccccc2n1)N/N=C/c1cc(Cl)cc([N+](=O)[O-])c1O	1	10	11%	-83*	i	-16
O=c1c2cc(NC(=S)NCCN3CCCCCC3)ccc2nc2n1CCCCC2	5	-7	-19%	-7	i	-19
COc1ccccc1C(=O)N1CCC(N2CCN(c3ccccc3OC)CC2)CC1	-4	-15	-4%	-65*	i	-45
O=C(Nc1nc(N2C(=O)c3ccccc3C2=O)n(-c2ccccc2)n1)c1ccccc1	0	13	-3%	42	i	2
CCOc1ccc(-n2c(SCC(=O)N3CCCc4ccccc43)nc3c(c2=O)SCC3)cc1	nt	4	nt	nt	nt	nt
CCN1CCc2nc(N)sc2C1	-2	-6	?	19	i	40*
COc1ccc(-c2nc(COc3ccc(F)c(Cl)c3)co2)cc1	nt	-1	nt	nt	nt	nt
Cc1cccc(N2CCN(C(=O)c3ccncc3)CC2)c1C	0	-5	8%	16	i	46*
CCC(C)c1ccc(OCCCCN2CCOCC2)cc1 (centres undefined)	-2	-13	17%	-65*	i	-6
CN(C)c1ccc(N/C=C/C(=O)c2ccccc2)cc1	?	26	?	?	i	-2
SMILES	PI4K2A block	LDHA inh	RGS4 inhibitor	D3 antag	Akt phos inh	D3 ag
Cc1cc2c(=Cc3ccc(N(C)C)cc3)c3ccccc3n2[n+]1C	-13	24	?	22	i	8
CCCOc1ccc(C(=O)NNC(=S)NC(=O)c2cc(-c3ccc(Cl)cc3)nc3ccccc23)cc1	-2	-6	?	-50*	i	-9
O=C(/C=C/c1cccc(Br)c1)c1ccc(O)cc1	nt	2	nt	nt	nt	nt
CCn1c(CSc2nc3ccccc3s2)nnc1SCC(=O)NCC(=O)OC	2	-3	3%	-13	i	5
NC(=O)C[n+]1cccc2ccccc21	0	-19	-3%	4	nt	10
CC(NC(=O)CSCc1cccs1)C1CCCO1 (centres undefined)	nt	3	nt	nt	nt	nt
Cc1ccc(-c2nc(CC(=O)NCCc3ccccc3F)cs2)o1	nt	-33*	nt	nt	nt	nt
NC(c1csc(Nc2ccc(C(F)(F)F)cn2)n1)C1CCCCC1 (centres undefined)	-2	1	nt	-53*	i	-13
CSc1cc(C)c(OCC(=O)Nc2ccc(NC(C)=O)cc2)c(C)c1	5	-2	7%	-52*	i	-2
CCOC(=O)c1cccc(C2=CC(=O)C[C@H](c3ccc(OC)c(OC)c3)C2)c1	-3	0	6%	88	i	52*
COCCNC(=O)c1ccc(C2SCC(=O)N2Cc2ccco2)cc1 (centres undefined)	0	-1	-49%	-2	i	1
O=C(CN1C(=O)S/C(=C\c2ccc(Cl)cc2)C1=O)Nc1ccc2oc(=O)ccc2c1	nt	1	nt	nt	nt	nt
CC(C)Oc1ccccc1/C=C(/C#N)C(=O)Nc1cccc(C(F)(F)F)c1	nt	5	nt	nt	nt	nt
COc1ccc(CN2CCC(CNC(=O)NC3CCCCC3)CC2)cc1	-6	-2	-7%	-54*	i	2
CCCCn1cnc2c1c(=O)n(CC(=O)NC1CCC(C)CC1)c(=O)n2CCC (centres undefined)	nt	-7	nt	nt	nt	nt
Cc1oc(-c2ccc(C(=O)Nc3ccccc3F)cc2)nc1COc1ccccc1	4	-1	8%	nt	nt	1
Nc1ncnc2nc(SCc3ccccc3)[nH]c12	-11	-4	5%	-23	-113%*	1
CN(c1ccc(F)cc1)S(=O)(=O)c1ccc2[nH]cc(C(=O)O)c(=O)c2c1	-14	-30*	30%	9	i	-5
COc1cc(NC(=O)CSc2nc(C)cc(=O)[nH]2)cc(OC)c1	-1	nt	nt	nt	nt	nt
COc1ccc(CNC(=O)CSc2nnc3c(n2)[nH]c2ccc(F)cc23)cc1	2	-2	-14%	0	i	1
CCS(=O)(=O)N1CCC(C(=O)NCc2ccco2)CC1	-6	-7	-9%	7	i	2
Cc1cc(Cl)ccc1OCc1n[nH]c(=S)n1C1CCCCC1	4	8	-39%[56.9 µM]	-64*	i	-3
Cc1cc(=O)oc2cc(NC(=O)N(C)Cc3ccc(Br)cc3)ccc12	nt	3	nt	nt	nt	nt
CCN(CC)S(=O)(=O)c1cc([N+](=O)[O-])ccc1NNC(=O)Nc1ccccc1OC	-1	6	-20%	-86*	i	-5
COc1cccc(C(=O)NN2CC(O)=C(c3nc(-c4ccc(Br)cc4)cs3)C2=N)c1	nt	8	nt	nt	nt	nt

Bioassay records: PubChem BioAssay, National Center for Advancing Translational Sciences (NCATS)
